Drawing on ChEMBL document CHEMBL2218924, “A broad activity screen in support of a chemogenomic map for kinase signalling research and drug discovery” (Biochem J, 2013), this text covers residual activity for six compounds.

Test [1] addresses Insulin receptor (Homo sapiens) (UniProt P06213). The settings on record: at 10 µM.
Test [2] shares this target. The settings on record: at 1 µM.
Test [3] has the same target. The settings on record: at 10 µM. The source holds these as a separate data set.
Test [4] addresses Interleukin-1 receptor-associated kinase 1 (Homo sapiens) (UniProt P51617). The settings on record: at 1 µM.
The target is the same in test [5]. The settings on record: at 10 µM.
In test [6] the target is T1, Interleukin-1 receptor-associated kinase 4 (Homo sapiens) (UniProt Q9NWZ3).
T1 sequence (whole entry): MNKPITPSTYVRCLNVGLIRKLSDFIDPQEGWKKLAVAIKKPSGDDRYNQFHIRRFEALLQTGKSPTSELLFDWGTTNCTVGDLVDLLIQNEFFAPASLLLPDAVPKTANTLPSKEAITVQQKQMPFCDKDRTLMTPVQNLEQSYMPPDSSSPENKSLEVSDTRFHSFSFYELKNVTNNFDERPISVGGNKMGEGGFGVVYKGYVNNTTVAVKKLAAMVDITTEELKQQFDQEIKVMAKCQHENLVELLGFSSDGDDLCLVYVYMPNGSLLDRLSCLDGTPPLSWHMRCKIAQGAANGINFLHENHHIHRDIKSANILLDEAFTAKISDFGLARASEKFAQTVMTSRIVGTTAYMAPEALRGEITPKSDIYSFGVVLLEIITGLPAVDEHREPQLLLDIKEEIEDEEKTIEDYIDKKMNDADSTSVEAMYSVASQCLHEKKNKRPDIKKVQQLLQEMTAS
The settings on record: at 1 µM.

Test [7] addresses Insulin receptor-related protein (Homo sapiens) (UniProt P14616). The settings on record: at 1 µM.
For test [8] the target is unchanged. The settings on record: at 10 µM.
Test [9] has as its target T2, Tyrosine-protein kinase ITK/TSK (Homo sapiens) (UniProt Q08881).
T2 sequence (whole entry): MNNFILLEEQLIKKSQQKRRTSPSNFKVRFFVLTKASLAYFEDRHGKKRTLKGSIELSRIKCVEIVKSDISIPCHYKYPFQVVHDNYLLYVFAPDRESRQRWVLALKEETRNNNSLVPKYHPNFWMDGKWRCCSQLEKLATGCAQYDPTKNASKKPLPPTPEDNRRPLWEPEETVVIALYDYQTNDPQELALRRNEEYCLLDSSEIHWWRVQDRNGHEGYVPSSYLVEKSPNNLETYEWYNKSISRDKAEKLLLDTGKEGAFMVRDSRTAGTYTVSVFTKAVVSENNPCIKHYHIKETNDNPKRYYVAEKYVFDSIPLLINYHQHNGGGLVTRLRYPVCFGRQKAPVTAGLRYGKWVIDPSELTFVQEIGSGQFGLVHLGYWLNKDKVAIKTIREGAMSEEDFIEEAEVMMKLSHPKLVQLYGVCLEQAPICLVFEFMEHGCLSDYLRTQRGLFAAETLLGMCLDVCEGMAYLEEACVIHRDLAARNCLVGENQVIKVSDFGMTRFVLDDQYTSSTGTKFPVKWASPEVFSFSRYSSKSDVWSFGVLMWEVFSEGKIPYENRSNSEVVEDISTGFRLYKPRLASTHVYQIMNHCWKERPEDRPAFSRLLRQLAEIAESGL
The settings on record: at 1 µM.

Test [10] deals with T2, Tyrosine-protein kinase ITK/TSK (Homo sapiens). The settings on record: at 10 µM.
The target of test [11] is T3, Tyrosine-protein kinase JAK3 (Homo sapiens) (UniProt P52333).
T3 sequence (whole entry): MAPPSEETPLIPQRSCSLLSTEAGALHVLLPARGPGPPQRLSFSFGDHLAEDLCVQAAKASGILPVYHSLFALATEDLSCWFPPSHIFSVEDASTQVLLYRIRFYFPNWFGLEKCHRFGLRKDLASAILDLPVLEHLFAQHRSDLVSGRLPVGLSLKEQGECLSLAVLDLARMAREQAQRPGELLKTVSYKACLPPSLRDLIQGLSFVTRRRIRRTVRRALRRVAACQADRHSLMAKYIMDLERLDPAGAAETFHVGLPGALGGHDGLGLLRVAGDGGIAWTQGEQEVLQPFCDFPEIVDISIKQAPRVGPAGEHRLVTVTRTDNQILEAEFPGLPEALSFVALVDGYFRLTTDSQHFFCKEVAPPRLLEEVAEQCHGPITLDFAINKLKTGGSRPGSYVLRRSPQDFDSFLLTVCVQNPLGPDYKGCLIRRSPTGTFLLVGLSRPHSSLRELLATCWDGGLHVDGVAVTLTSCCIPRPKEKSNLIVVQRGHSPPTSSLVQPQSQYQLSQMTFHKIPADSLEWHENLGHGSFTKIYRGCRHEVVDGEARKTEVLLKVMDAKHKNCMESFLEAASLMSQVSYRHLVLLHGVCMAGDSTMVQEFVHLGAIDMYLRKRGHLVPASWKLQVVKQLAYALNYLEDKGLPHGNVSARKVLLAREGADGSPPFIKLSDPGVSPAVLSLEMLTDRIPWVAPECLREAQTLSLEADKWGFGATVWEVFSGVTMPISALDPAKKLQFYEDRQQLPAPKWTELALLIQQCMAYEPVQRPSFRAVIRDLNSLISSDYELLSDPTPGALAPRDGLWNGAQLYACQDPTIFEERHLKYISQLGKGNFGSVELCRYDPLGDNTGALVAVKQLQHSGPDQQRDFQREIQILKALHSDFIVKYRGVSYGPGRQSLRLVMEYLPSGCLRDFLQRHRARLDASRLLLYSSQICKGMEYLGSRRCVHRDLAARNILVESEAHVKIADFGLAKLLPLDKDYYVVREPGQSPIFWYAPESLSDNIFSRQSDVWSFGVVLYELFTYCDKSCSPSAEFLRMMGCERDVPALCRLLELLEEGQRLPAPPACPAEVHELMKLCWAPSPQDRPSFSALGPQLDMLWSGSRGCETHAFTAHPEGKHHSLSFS
The settings on record: at 1 µM.

The target of test [12] is T3, Tyrosine-protein kinase JAK3 (Homo sapiens). The settings on record: at 10 µM.
Test [13] deals with Mitogen-activated protein kinase 8 (Homo sapiens) (UniProt P45983). The settings on record: at 1 µM.
Mitogen-activated protein kinase 8 (Homo sapiens), sequence (P45983 whole entry): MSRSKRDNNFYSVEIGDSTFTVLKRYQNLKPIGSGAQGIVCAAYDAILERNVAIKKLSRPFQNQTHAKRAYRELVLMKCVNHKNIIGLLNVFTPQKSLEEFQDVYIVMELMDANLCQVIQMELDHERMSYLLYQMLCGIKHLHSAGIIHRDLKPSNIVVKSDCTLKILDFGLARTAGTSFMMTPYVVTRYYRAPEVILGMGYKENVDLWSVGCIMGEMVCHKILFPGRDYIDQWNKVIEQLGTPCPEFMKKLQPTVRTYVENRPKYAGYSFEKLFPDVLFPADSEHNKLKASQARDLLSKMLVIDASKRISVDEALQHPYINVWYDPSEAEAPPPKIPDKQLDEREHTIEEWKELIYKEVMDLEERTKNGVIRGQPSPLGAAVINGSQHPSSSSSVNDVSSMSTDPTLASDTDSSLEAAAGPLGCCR
For test [14] the target is unchanged. The settings on record: at 10 µM.
In test [15] the target is Mitogen-activated protein kinase 9 (Homo sapiens) (UniProt P45984). The settings on record: at 10 µM.
Mitogen-activated protein kinase 9 (Homo sapiens), sequence (P45984 whole entry, looked up): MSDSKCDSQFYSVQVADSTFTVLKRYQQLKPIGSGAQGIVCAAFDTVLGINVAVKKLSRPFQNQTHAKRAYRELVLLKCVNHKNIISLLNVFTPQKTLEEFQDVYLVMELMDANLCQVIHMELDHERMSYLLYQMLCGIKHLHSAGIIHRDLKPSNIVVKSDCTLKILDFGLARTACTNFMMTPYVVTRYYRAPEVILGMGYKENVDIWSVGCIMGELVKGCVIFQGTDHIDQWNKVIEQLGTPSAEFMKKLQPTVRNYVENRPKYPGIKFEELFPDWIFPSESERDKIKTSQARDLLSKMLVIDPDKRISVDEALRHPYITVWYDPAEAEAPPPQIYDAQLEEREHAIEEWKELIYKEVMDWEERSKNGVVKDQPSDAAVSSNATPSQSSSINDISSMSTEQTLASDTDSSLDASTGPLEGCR
The target of test [16] is Mitogen-activated protein kinase 10 (Homo sapiens) (UniProt P53779). The settings on record: at 1 µM.
Mitogen-activated protein kinase 10 (Homo sapiens), sequence (P53779 whole entry): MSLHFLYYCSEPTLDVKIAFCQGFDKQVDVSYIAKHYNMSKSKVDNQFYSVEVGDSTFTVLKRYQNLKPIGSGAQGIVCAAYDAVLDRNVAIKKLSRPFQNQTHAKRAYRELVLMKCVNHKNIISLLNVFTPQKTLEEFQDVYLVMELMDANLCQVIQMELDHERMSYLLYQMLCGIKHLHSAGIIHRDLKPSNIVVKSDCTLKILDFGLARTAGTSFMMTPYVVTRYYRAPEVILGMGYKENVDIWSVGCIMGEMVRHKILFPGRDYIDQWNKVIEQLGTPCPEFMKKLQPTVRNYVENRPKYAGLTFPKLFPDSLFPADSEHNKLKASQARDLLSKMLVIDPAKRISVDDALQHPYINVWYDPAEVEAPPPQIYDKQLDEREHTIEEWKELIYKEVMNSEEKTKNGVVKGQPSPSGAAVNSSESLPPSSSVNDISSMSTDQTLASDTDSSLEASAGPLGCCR
The target of test [17] is T1, Interleukin-1 receptor-associated kinase 4 (Homo sapiens). The settings on record: at 10 µM.
Test [18] has as its target Tyrosine-protein kinase JAK2 (Homo sapiens) (UniProt O60674). The settings on record: at 1 µM.
The target is the same in test [19]. The settings on record: at 10 µM.
The target of test [20] is Mitogen-activated protein kinase 9 (Homo sapiens) (UniProt P45984). The settings on record: at 1 µM.

Interleukin-1 receptor-associated kinase 1 (Homo sapiens), sequence (P51617 whole entry, looked up): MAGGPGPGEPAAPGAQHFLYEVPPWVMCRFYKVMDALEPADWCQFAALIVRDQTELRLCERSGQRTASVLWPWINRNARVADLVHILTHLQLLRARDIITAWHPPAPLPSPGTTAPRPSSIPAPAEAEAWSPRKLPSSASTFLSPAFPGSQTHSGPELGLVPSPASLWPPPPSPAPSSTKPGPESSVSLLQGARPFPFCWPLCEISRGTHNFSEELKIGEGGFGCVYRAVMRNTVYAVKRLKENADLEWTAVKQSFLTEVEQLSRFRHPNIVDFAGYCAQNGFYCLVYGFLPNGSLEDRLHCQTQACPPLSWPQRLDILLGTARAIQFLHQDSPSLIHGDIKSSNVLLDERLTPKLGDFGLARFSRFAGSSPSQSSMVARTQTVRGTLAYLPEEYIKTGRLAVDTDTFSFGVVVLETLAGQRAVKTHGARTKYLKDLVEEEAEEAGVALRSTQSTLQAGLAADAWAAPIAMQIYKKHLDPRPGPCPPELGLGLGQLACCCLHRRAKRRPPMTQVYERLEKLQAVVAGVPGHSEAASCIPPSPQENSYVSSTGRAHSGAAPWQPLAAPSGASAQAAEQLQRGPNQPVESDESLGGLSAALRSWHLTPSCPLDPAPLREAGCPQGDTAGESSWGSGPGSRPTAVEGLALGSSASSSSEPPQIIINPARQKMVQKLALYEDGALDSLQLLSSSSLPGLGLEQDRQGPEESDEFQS
Tyrosine-protein kinase JAK2 (Homo sapiens), sequence (O60674 whole entry): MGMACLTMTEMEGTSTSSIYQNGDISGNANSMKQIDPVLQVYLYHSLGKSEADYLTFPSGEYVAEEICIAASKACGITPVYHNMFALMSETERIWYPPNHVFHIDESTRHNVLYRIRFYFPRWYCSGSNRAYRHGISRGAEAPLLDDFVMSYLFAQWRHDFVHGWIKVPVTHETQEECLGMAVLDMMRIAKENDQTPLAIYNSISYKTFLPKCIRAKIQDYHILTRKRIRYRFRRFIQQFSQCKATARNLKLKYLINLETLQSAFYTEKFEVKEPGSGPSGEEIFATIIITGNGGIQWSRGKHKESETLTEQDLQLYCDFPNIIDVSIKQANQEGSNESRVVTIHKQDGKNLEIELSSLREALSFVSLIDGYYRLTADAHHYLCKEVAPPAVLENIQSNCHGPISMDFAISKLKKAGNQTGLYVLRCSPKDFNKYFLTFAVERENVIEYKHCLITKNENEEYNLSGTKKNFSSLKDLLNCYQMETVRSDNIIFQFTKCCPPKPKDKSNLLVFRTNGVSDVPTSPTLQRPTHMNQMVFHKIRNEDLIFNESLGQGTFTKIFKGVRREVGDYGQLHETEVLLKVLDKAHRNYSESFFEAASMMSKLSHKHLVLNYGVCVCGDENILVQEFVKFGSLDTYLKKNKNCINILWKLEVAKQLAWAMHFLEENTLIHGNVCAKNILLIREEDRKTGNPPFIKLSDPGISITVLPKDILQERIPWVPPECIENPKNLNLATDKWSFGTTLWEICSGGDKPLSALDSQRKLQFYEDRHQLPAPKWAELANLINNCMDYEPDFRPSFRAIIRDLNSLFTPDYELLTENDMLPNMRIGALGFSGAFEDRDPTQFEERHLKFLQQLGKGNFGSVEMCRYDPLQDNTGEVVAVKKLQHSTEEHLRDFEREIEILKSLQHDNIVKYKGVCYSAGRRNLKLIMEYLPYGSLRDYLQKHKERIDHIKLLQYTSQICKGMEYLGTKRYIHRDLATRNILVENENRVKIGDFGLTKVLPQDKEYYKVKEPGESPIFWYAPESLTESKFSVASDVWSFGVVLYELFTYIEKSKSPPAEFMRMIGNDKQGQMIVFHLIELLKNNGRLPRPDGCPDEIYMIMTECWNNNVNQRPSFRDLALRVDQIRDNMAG
Insulin receptor-related protein (Homo sapiens), sequence (P14616 27-742 limits assumed): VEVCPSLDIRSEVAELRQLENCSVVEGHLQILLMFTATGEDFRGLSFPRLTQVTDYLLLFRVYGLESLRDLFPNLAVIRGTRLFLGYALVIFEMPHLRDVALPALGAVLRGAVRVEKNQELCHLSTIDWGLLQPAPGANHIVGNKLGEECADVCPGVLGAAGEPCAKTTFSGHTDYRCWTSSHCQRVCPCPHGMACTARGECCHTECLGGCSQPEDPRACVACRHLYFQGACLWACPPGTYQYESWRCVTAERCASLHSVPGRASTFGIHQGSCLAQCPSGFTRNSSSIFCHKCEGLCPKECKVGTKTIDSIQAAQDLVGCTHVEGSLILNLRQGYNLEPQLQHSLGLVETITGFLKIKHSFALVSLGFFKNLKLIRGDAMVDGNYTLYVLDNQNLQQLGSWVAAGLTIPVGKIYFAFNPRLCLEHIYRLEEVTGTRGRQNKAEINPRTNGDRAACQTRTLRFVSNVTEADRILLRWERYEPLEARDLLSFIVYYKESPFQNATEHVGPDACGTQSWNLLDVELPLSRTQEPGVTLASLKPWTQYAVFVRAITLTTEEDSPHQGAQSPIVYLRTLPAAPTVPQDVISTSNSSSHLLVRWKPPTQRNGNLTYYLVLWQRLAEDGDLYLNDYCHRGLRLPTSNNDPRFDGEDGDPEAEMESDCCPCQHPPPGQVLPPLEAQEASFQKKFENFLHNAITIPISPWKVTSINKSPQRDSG
Insulin receptor-related protein (Homo sapiens), sequence (P14616 747-1297 limits assumed): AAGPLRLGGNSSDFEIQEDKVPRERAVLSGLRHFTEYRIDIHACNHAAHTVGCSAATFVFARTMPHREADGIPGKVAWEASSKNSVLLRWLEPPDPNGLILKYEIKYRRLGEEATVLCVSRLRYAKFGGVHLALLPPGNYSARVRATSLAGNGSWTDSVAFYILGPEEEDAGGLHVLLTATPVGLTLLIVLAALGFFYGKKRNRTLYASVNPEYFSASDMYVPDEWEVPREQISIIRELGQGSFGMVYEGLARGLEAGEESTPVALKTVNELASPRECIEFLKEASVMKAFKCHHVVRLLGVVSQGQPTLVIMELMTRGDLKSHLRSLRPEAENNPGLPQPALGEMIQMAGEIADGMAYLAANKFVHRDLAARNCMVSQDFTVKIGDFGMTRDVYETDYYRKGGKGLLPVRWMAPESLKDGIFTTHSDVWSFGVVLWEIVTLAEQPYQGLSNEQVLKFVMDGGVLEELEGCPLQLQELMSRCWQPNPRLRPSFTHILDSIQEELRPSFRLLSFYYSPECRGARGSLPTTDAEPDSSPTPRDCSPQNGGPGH

Turning to `COc1cc2nccc(Oc3ccc(NC(=S)NC(=O)c4ccccc4C)cc3)c2cc1OC`, the residual activity in test [1] turned out to be 138%; in [2], 97%; in [3], 92%; in [4] it was 79%; in [5] it was 67%; in [6], 96%. The residual activity in test [7] is 121%; in test [8], 74%; in [9] it was 79%; in test [10], 48%; in test [11], 86%; in test [12], 92%. Also, the residual activity is 95% in test [13], 78% in [14], 87% in [15] and 69% in [16].

As for `O=C(CCCc1ccc(-c2ccccc2F)cc1)Nc1ccc(O)cc1`, the residual activity in [1] came out at 102%; in [2] it was 97%; in test [3] it was 97%; in test [4], 78%; in [6] it was 93%; in [17], 82%. Further, the residual activity came out at 88% in [7]; 98% in test [8]; 90% in [9]; 98% in test [10]; 108% in test [18]; 111% in [19]. For the same compound, the residual activity turned out to be 104% in test [11]; 104% in test [12]; 99% in test [13]; 98% in [14]; 93% in [20]; 99% in test [15]. Moreover, in test [16], the residual activity worked out at 109%.

`O=C1NC(=O)C(c2cn(CCCO)c3ncccc23)=C1c1cnccn1`: the residual activity in test [1] stood at 96%; in test [2], 94%; in test [3], 92%; in test [4], 98%; in test [5], 98%; in test [6], 87%. In addition, the residual activity came out at 70% in test [17]; 94% in [9]; 91% in [10]; 96% in test [20]; 80% in test [15]; 89% in test [16].

As to `O=C1C(Cl)=C(N2C(=O)CCC2=O)C(=O)c2ccccc21`, the residual activity turned out to be 87% in test [1]; 89% in test [2]; 93% in test [3]; 85% in test [4]; 75% in test [6]; 83% in [17]. Moreover, the residual activity in test [11] was 100%; in test [12], 89%; in test [13], 96%; in test [14] it was 86%; in test [20] it was 89%; in test [15], 102%. The residual activity in test [16] came out at 88%.

For the compound `Nc1ncnc2[nH]nc(Nc3ccc(F)cc3)c12`, the residual activity came out at 103% in test [1]; 97% in [2]; 90% in [3]; 93% in [4]; 101% in [5]; 58% in test [17]. Besides, the residual activity is 124% in test [7]; 106% in test [8]; 103% in test [9]; 78% in test [10]; 103% in test [18]; 93% in [19]. Moreover, the residual activity is 101% in [11]; 90% in test [12]; 105% in test [13]; 93% in test [14]; 92% in test [20]; 93% in [15]. Besides, in [16], the residual activity was 98%.

With `CN(C)S(=O)(=O)c1ccc2c(c1)/C(=C/c1cc3c([nH]1)CCCC3)C(=O)N2`, the residual activity in [1] amounted to 88%; in [3] it was 95%; in test [4], 9%; in [5], 0%; in [6], 19%; in test [17], 17%. The residual activity is 85% in [7]; 77% in test [8]; 23% in [9]; 22% in test [10]; 67% in test [18]; 25% in [19]. The residual activity in test [11] came to 66%; in test [12] it was 48%; in [13] it was 99%; in [14] it was 94%; in test [16], 89%.
